The values below come from PubChem BioAssay (NCATS).

Inconclusive results are not listed. Values without a mark were called inactive. The source made the active and inactive calls. The call rests on the fitted dose curve; in most records, active means well fitted activation curve with a large enough effect; inconclusive means small, poorly fitted or top-dose-only effect; inactive means no such curve, though single readings can be large or run the other way.
Potency means the concentration at half of the fitted maximal effect.

For this assay, the target named is Cellular tumor antigen p53 (Homo sapiens) (UniProt P04637). Description: Primary qHTS for small molecule compounds that upregulate eGFP-tagged delta133p53alpha (in N-terminal) cells. (AID 2060322). Further: nearly all actives have a fitted effect of over 75% in size.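 On activation: series mostly up to about 56 µM; 0% = DMSO vehicle and 100% = reference activator.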 As to conditions: NCI-H358 eGFP-delta133p53alpha fluorescence, 24 h; activation: hits give high values. Summed up: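 NCI-H358 cells pre-induced 24 h with 10 ng/ml doxycycline to express N-terminal eGFP-delta133p53alpha, then dosed 24 h at 37C without doxycycline; fixed, Hoechst-stained, GFP intensity by laser scanning cytometry, normalized to DMSO (0%) and 57.5 uM 5-azacytidine (100%).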
Sequence of Cellular tumor antigen p53 (Homo sapiens) (P04637 whole entry, looked up): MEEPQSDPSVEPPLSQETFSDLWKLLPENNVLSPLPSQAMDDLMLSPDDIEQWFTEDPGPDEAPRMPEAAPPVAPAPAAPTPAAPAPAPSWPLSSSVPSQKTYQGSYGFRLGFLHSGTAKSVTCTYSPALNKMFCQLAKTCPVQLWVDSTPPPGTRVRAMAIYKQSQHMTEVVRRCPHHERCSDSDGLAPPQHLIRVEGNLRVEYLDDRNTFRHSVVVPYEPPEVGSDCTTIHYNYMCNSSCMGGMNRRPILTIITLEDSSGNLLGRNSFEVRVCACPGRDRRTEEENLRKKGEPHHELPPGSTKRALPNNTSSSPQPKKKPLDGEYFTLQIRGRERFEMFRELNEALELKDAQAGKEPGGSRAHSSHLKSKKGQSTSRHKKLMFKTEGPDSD
Background: qHTS replaces the single test concentration by a dilution series.
On to `COc1cc(C)nc(-n2nc(C)cc2OC)n1`, for which the activation was -12.6%. Still for that read-out and setting: next, `CN1Cc2cc(C(=O)N3CCC(C4CCNCC4)CC3)ccc2N[C@@H](CC(=O)O)C1=O`: 20.1%; `C[C@@H]1CC[C@@]2(OC1)O[C@H]1C[C@H]3[C@@H]4CC[C@H]5C[C@@H](O)CC[C@]5(C)[C@H]4CC(=O)[C@]3(C)[C@H]1[C@@H]2C`: -17.6%; `C=CCNC(N)=S`: -2.82%. On to `CN(C)C(=S)SC(=S)N(C)C`, for which the Potency was 21.9 µM (active). In the case of `CCc1cc(Cl)c(OC)c(C(=O)NC[C@@H]2CCCN2CC)c1O`, the activation was 13.4%.

On to `NC(=O)NC1N=C([O][Al])NC1=O` (stereo not given), for which the activation is 8.47%. Turning to `CON=C(C(=O)N[C@@H]1C(=O)N2C(C(=O)OCOC(=O)C(C)(C)C)=C(C=Cc3scnc3C)CS[C@H]12)c1csc(N)n1`, the activation was -6.48%. As for `CC(=O)OC(C)OC(=O)C(C)c1ccc(-c2ccccc2)c(F)c1` (stereo not given), the activation is -24.3%. As to `NCc1ccccc1Sc1ccccc1CO`, the activation is 15.3%. Consider `CCOC(=O)[C@H](CCc1ccccc1)N[C@@H](C)C(=O)N1CCCC1C(=O)O` (stereo not given in full), for which the activation is -2.61%. `CC(C)=CCCC(C)=CCCC(C)=CCCC(C)=CCCC(C)=CCCC(C)=CCCC(C)=CCCC(C)=CCCC(C)=CCO`: the activation was 8.65%. For the compound `C[C@@H]1C[C@H]2[C@@H]3C[C@H](F)C4=CC(=O)C(Cl)=C[C@]4(C)[C@@]3(F)[C@@H](O)C[C@]2(C)[C@@]1(O)C(=O)CO`, the activation was -14.1%. As for `CCCCOc1ccc(C(=O)CCN2CCCCC2)cc1`, the activation is 10.9%. For the compound `CC[C@@H](CO)NCCN[C@@H](CC)CO`, the activation was -10%. Take `CCNC(=O)/C=C/c1cccc(Br)c1`: the activation is -10.9%. Consider `CCOC(=O)CN1CCCC1=O`, for which the activation is -0.837%.

Consider `Cc1ncc(CO)c(CO)c1O`, for which the activation is -24.3%. For `Nc1nc(NCc2ccccc2)c2[nH]cnc2n1`, the activation was 6.7%. With `Cc1onc(-c2ccccc2)c1C(=O)Cl`, the activation is 6.21%. Regarding `COc1ccnc2c1CCCCC2S(=O)c1nc2ccccc2[nH]1` (stereo not given), the activation is 11.9%. Turning to `COc1cc2c(cc1OC)C(=O)CC2`, the activation was -2.82%.

With `Nc1ccc(C(=O)Oc2ccccc2)c(O)c1`, the activation is -3.35%.

As for `COc1ccc2ccc(=O)oc2c1CC=C(C)C`, the activation is -15%. As to `Cc1cc(C(C)(C)C)c(O)c(C(C)(C)C)c1`, the Potency was 21.9 µM (active). For the compound `Nc1ccc(S(=O)(=O)Nc2cnc3ccccc3n2)cc1`, the activation was -24.3%. In the case of `O=S(=O)(O)c1ccc2nc(-c3ccccc3)[nH]c2c1`, the activation was 23.2%. Turning to `Oc1cc(O)cc(C=Cc2ccc(O)c(O)c2)c1`, the activation was 8.33%. Take `FC(F)(F)c1ccc(C=Cc2nc(COc3ccc(CCCCn4ccnn4)cc3)co2)cc1`: the Potency was 24.3 µM (active).

Consider `CCC(C)(CN(C)C)OC(=O)c1ccccc1` (stereo not given), for which the activation was -10.9%. For the compound `CC(=O)N(CC(=O)N(C)C)c1ccccc1`, the activation was -7.53%. Regarding `COc1cc(Cl)cn2c(-c3cccc(NC4CNC4)n3)cnc12`, the activation was -0.246%. Turning to `CC[C@H]1OC(=O)[C@H](C)[C@@H](O[C@H]2C[C@@](C)(OC)[C@@H](O)[C@H](C)O2)[C@H](C)[C@@H](O[C@@H]2O[C@H](C)C[C@H](N(C)C)[C@@H]2O)[C@](C)(O)C[C@@H](C)CN(C)[C@H](C)[C@@H](O)[C@]1(C)O`, the activation was 2.23%. With `COc1cc(C(=O)NCCCCCC(=O)O)cc(OC)c1OC`, the activation was -9.6%. The same measure, in the same setting: next, `CC1(C)O[C@@H]2[C@@H](CO[C@@]3(COS(N)(=O)=O)OC(C)(C)O[C@@H]23)O1`: -2.51%; `COc1ccc(-n2nc(CCC(=O)N(C)O)cc2-c2ccc(Cl)cc2)cc1`: -8.47%; `OCC(O)CS` (stereo not given): -8.47%.

`CCOC(=O)N1CCN([N+]([O-])=NOc2ccc([N+](=O)[O-])cc2C#N)CC1`: the activation was 12.2%. With `Cc1c[nH]c2ccccc12`, the activation is 17.6%. Still for that read-out and setting: in the case of `NC(=O)c1ncn([C@@H]2O[C@H](CO)[C@@H](O)[C@@H]2O)c1O` it was -3.98%.
